The campaign covered roughly 2,300 compounds. About 1,400 (61%) were called active. Inconclusive results (about 29%) are left out. Calls follow the shape of the dose curve; as a rule, active = well fitted inhibition curve with a large enough effect; inconclusive = small, poorly fitted or top-dose-only effect, or effect the other way; inactive = no such curve, though single readings can be large or run the other way. The set was probably picked from earlier hits. Some of the results follow.
% is scaled to controls: 0 for no effect and ±100 for the full control effect; potency is read from the fitted curve at half-maximal effect.

This assay can be described thus: Confirmation screen for delayed death inhibitors of the malarial parasite plastid, 96 hour incubation. Also: nearly all actives have a fitted effect of over 60% in size. The note with it: P. falciparum luciferase growth in erythrocytes; series mostly up to 28.7 µM; activity change, negative = inhibition: at the top concentration. In short, it runs like this:
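Erythrocytes infected with luciferase-expressing P. falciparum (2% hematocrit, 0.1% parasitemia final) in RPMI 1640 with 0.5% Albumax, exposed to compounds 96 h at 37 C, 5% CO2. Growth inhibition read as decreased luciferase luminescence.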
`CCN(CC)CCn1c2c(c(SCC(=O)Nc3nc4ccccc4s3)nc1=O)CCCC2`: the Potency is 2 µM (active).
With `CN(C(=O)c1cc([N+](=O)[O-])ccc1NCc1cccnc1)c1ccccc1`, the Potency was 11.2 µM (active).
Consider `CN1CCN(c2ncnc3c2c(-c2ccccc2)cn3-c2ccc(F)cc2)CC1`, for which the Potency is 11.2 µM (active).
On to `COc1cccc(COC(=O)C2CC(=O)N(Cc3ccco3)C2)c1OC` (configuration not stated), for which the “activity change, negative = inhibition” value is -10.9% (inactive).
As for `CC(CN1CCC(n2nccc2NC(=O)c2ccccc2Cl)CC1)c1ccccc1` (configuration not stated), the Potency is 10 µM (active).
As for `CCN1CCN(Cc2c(O)ccc3c2O/C(=C\C=C\c2ccccc2)C3=O)CC1`, the Potency is 4.47 µM (active).
Still for that read-out and setting: under `CC(C)(C)Nc1nc(Cl)nc(NC2CCCCC2)n1` stands 12.6 µM (active); under `CC(C)(C)OC(=O)[C@H]1[C@H](c2ccc([N+](=O)[O-])cc2)C2(C(=O)c3ccccc3C2=O)C2c3ccccc3C=NN21` (some centres not stated), 5.01 µM (active).
As for `COc1ccccc1NC(=O)c1oc2ccccc2c1NC(=O)C1CC1`, the Potency was 7.94 µM (active).
Turning to `CCC(=O)Nc1cccc(C2=NOC3(C2)C[C@@H](C(N)=O)N(C(=O)c2cc([N+](=O)[O-])cc([N+](=O)[O-])c2C)C3)c1` (some centres not stated), the Potency is 11.2 µM (active).
On the same count and under the same terms, the figure for `O=C(C[n+]1ccccc1)Nc1ccc(Cl)c([N+](=O)[O-])c1` is 7.08 µM (active).
Turning to `COc1cc(C(=O)NCc2ccncc2)cc(Br)c1OCc1ccccc1`, the Potency was 8.91 µM (active).
On the same count and under the same terms, under `COc1ccc2[nH]cc(C(=O)CCl)c2c1` stands 12.6 µM (active); under `O=C(Oc1nsnc1N1CCCCC1)N1CCOCC1`, 10 µM (active); under `CCCc1cc(=O)oc2cc(OC(C)C(=O)NCc3ccccn3)c(Cl)cc12` (configuration not stated), 15.8 µM (active).
Same read-out and setting: under `COCCN1CCCC(CNCc2cn(C)nc2-c2ccc(Oc3ccccc3)cc2)C1` (configuration not stated) stands 7.08 µM (active); under `CCC1CCC(C(=O)NC(CCSC)C(=O)NCCN(CC(C)C)CC(C)C)CC1` (configuration not stated), 7.08 µM (active); under `CCC1OC(=O)C[C@@H](O)[C@H](C)[C@@H](OC2OC(C)CC(N(C)C)C2O)[C@@H](CC=O)C[C@@H](C)C(=O)/C=C/[C@]2(C)OC2C1C` (some centres not stated), 1.78 µM (active).
The same measure, in the same setting: under `C=C[C@]1(C)C[C@@H](OC(=O)CSCCN(CC)CC)[C@]2(C)C(C)CC[C@]3(CCC(=O)[C@H]32)[C@@H](C)[C@@H]1O` (some centres not stated) stands 2 µM (active); under `CN(CCNC(=O)C1CCC(=O)N(Cc2cccc(F)c2)C1)CCc1ccccc1` (configuration not stated), 7.08 µM (active); under `Clc1cccc(Cl)c1C[n+]1ccc2ccccc2c1`, 1.26 µM (active).
On to `CCC(=O)NCCc1cc2ccc(C)cc2[nH]c1=O`, for which the “activity change, negative = inhibition” value was 1.76% (inactive).
On to `COc1ccc(NC(=O)c2cccc(NC(=O)c3ccccc3)c2)c(OC)c1`, for which the Potency is 8.91 µM (active).
Consider `Nc1nc(C2CC2)c(Sc2sc(N)nc2C2CC2)s1`, for which the “activity change, negative = inhibition” value was -23.1% (inactive).
On to `COC(=O)C1=C(C)Nc2ncnn2C1c1ccccn1` (configuration not stated), for which the “activity change, negative = inhibition” value was -14% (inactive).
Consider `Cc1ccc(C(=O)NCC(=O)NCCCc2ccccc2)s1`, for which the “activity change, negative = inhibition” value was 42.3% (inactive).
Still for that read-out and setting: under `O=C(COC(=O)c1ccc(F)c(S(=O)(=O)N2CCOCC2)c1)Nc1ccc2[nH]c(=O)[nH]c2c1` stands -7.71% (inactive).
Consider `Cc1ccc(S(=O)(=O)Nc2cc(=O)[nH]c(SCc3ccc(Cl)cc3)n2)cc1`, for which the Potency was 11.2 µM (active).
As for `COc1ccc(C(C)=O)cc1CSc1nc2ccccc2c(=O)n1-c1ccccc1C`, the Potency was 7.94 µM (active).
With `CCOc1ccc(/C=C2\SC(=S)N(C(C(=O)O)c3ccccc3)C2=O)cc1OC` (configuration not stated), the “activity change, negative = inhibition” value is -7.03% (inactive).
Take `CC(=O)NCCC(=O)Nc1cc(S(=O)(=O)N2CCOCC2)ccc1Oc1ccccc1`: the Potency was 10 µM (active).
Consider `CCOc1ccccc1CNC(=O)c1cc2oc3ccccc3c2n1CC`, for which the Potency was 12.6 µM (active).
In the case of `O=C(NC1CCN(Cc2ccccc2)CC1)C1CCN(c2nnc(-n3cccc3)s2)CC1`, the Potency was 5.01 µM (active).
Same read-out and setting: the figure for `CC1(C)Cc2nc(-c3ccccc3)nc(SCC(O)CO)c2CO1` (configuration not stated) is 12.6 µM (active); for `COc1ccccc1-c1cc(C(=O)N/N=C/c2ccc(C)s2)c2ccccc2n1` it is 5.01 µM (active); for `O=C(NCCN1CCOCC1)c1ccc(Cl)c(S(=O)(=O)N2CCCCC2)c1` it is 14.1 µM (active).
The same measure, in the same setting: the figure for `COc1cc(-c2ccc(Nc3ccccc3C(=O)O)c(OC)c2)ccc1Nc1ccccc1C(=O)O` is 10 µM (active); for `CCOC(=O)C(C)Sc1cc(CS(=O)(=O)c2ccccc2)nc(-c2ccccc2)n1` (configuration not stated) it is 12.6 µM (active); for `COc1ccc(CN(C(=O)c2oc3ccc(F)cc3c2C)C2CCS(=O)(=O)C2)cc1` (configuration not stated) it is 14.1 µM (active).
On to `CCCN1CCN(C(=O)C2CCN(S(=O)(=O)c3ccc4c(c3)NC(=O)C(C)S4)CC2)CC1` (configuration not stated), for which the Potency is 7.08 µM (active).
Regarding `O=C(/C=C/c1ccccc1O)c1ccco1`, the “activity change, negative = inhibition” value is -31.2% (inactive).
The same measure, in the same setting: under `CN(CCC#N)C(=O)COC(=O)c1ccc2[nH]c3c(c2c1)CCCC3` stands -21.3% (inactive).
On to `CC(=O)Nc1cccc(C(=O)/C=C/c2ccc(C)cc2)c1`, for which the Potency is 15.8 µM (active).
On the same count and under the same terms, the figure for `CN(C)c1ccc(NC(=S)NC23CC4CC(CC(C4)C2)C3)cc1` is 1.58 µM (active).
On to `COC(=O)c1ccccc1SC1CC(=O)N(c2ccccc2)C1=O` (configuration not stated), for which the “activity change, negative = inhibition” value was -1.25% (inactive).
For `Cn1cc([N+](=O)[O-])c(C(=O)Nc2nccs2)n1`, the “activity change, negative = inhibition” value is -17.4% (inactive).
Consider `COc1ccccc1CNC(=O)c1ccc(-c2ccccc2Cl)o1`, for which the Potency was 6.31 µM (active).
Same read-out and setting: the figure for `COC(=O)/C(=C\c1cc(OC)c(OC)c(OC)c1)c1nc2ccccc2[nH]1` is 11.2 µM (active); for `O=C(Nc1ccc(N2CCCCC2)c(Cl)c1)c1cccnc1` it is 12.6 µM (active).
Same read-out and setting: the figure for `Oc1cccc2ccc(/C=C/c3ccccc3Br)nc12` is 2.24 µM (active); for `CCCN1C2=C(C(=O)CCC2)C(c2ccc(O)c(Br)c2)C2=C1CCCC2=O` it is 12.6 µM (active).
Take `COc1ccc(S(=O)(=O)N2CCCN(S(=O)(=O)c3ccc(OC)c(C)c3)CC2)cc1C`: the Potency is 12.6 µM (active).
As for `O=C(CN1CCN(c2ccc(F)cc2)CC1)Nc1ccc(S(=O)(=O)N2CCOCC2)cc1`, the Potency is 10 µM (active).
As for `CN(C)c1cc[n+](CC(=O)Nc2ccc(OC(F)F)cc2)cc1`, the Potency is 1.58 µM (active).
In the case of `C=CCn1c(SCc2cc(=O)n3cc(C)ccc3n2)nnc1-c1ccc(F)cc1`, the Potency is 8.91 µM (active).
Regarding `CCC(CC)COC(=O)C1=C(C)NC(=O)NC1c1ccccc1Br` (configuration not stated), the Potency is 10 µM (active).
For `Cc1ccc(C)c(-n2nnnc2Sc2nnnn2-c2ccccc2)c1`, the Potency is 10 µM (active).
For `CCC1CCCCN1CCCNC(=O)CNC(=O)c1nn(-c2ccc(OC)c(Cl)c2)c(=O)c2ccccc12` (configuration not stated), the Potency is 6.31 µM (active).
Consider `CCOC(=O)c1cnc2c(C)c(Cl)ccc2c1NCCCN1CCOCC1`, for which the Potency was 0.282 µM (active).
Take `CCOc1ccc2c(c1)OC(c1ccccc1)(C(F)(F)F)NC2=O` (configuration not stated): the Potency was 1.41 µM (active).
As to `COc1cccc(NC(=O)CSc2nc3n[nH]c(C)c3c(=N)n2-c2cccc(OC)c2)c1`, the Potency was 6.31 µM (active).
Consider `CCOc1ccc(C(C)=O)cc1COc1ccc(-c2nnco2)cc1`, for which the Potency is 11.2 µM (active).
Turning to `Cc1onc(-c2c(Cl)cccc2Cl)c1C(=O)N=C(N)N1CC(C)OC(C)C1` (configuration not stated), the Potency was 7.08 µM (active).
Turning to `N=c1c2c3c(sc2ncn1Cc1ccccc1)CCCC3`, the “activity change, negative = inhibition” value is -12.3% (inactive).
`CC(=O)N1CCc2cc(S(=O)(=O)NCCC(=O)N3CCN(c4ccccn4)CC3)ccc21`: the Potency was 7.94 µM (active).
The same measure, in the same setting: under `CCc1noc(C)c1C(=O)N1CCC(CCC(=O)Nc2cccc(C)c2)CC1` stands 6.31 µM (active).
As for `COc1cccc2sc(Nc3nnc(-c4ccccc4Cl)o3)nc12`, the “activity change, negative = inhibition” value is -105% (inactive).
For the compound `O=c1oc2ccccc2c(O)c1CN1CCCCC1`, the “activity change, negative = inhibition” value was 0.904% (inactive).
Consider `O=C(C=C=Nc1ccccc1)C(=O)N=C=Cc1ccccc1`, for which the Potency is 7.94 µM (active).
For `CCCc1cc(=O)n2nc(N3CCC(C(=O)NCc4ccc(C)o4)CC3)sc2n1`, the Potency is 8.91 µM (active).
Still for that read-out and setting: under `Cc1c(Cc2ccccc2)c(=O)oc2cc(OC(C)C(=O)NCC3CCC(C(=O)O)CC3)c(Cl)cc12` (configuration not stated) stands 10 µM (active).
For `Cc1ccc(CCNC(=O)C2CCN(S(=O)(=O)c3ccc4c(c3)NC(=O)CO4)CC2)cc1`, the Potency is 10 µM (active).
On to `COC(=O)c1ccc(NC(=O)c2cccc(NC(=O)c3ccccc3)c2)cc1`, for which the Potency is 7.94 µM (active).
On to `O=C(CNC(=O)c1ccco1)OCC(=O)c1ccccc1`, for which the “activity change, negative = inhibition” value is -20.9% (inactive).
Regarding `CCOC(=O)c1c(NC(=S)N2CCCCC2)sc2c1CCN(C(=O)OCC)C2`, the Potency is 3.98 µM (active).
Turning to `CCOc1ccc(-n2c(N)c(-c3nc4ccccc4n3C)c3nc4ccccc4nc32)cc1`, the Potency is 3.98 µM (active).
On the same count and under the same terms, the figure for `CCC1CCCCN1CCCNC(=O)c1ccc(CS(=O)(=O)c2ccc(Br)cc2)o1` (configuration not stated) is 5.01 µM (active).
`CCOC(=O)N1CCN(CC(=O)c2ccc(O)cc2O)CC1`: the Potency was 17.8 µM (active).
Consider `CCNc1ccc(Br)cc(C(=O)/C=C/c2c(Cl)cccc2Cl)c1=O`, for which the Potency is 7.08 µM (active).
`CCOC(=O)C(C(=O)OCC)C(Nc1cccc(Br)c1)c1ccccc1` (configuration not stated): the Potency was 10 µM (active).
On the same count and under the same terms, under `COc1cccc(CNc2cc(C)ccn2)c1O` stands 7.94 µM (active); under `C=CCOc1ccc(/C=C\c2nc(O)c([N+](=O)[O-])c(=O)[nH]2)cc1OC`, 12.6 µM (active); under `CC1CCC(NC(=O)CN(C)S(=O)(=O)c2ccc3c(c2)c(=O)n(C)c(=O)n3C)CC1` (configuration not stated), 3.98 µM (active).
Regarding `COc1ccc(NC(=O)[C@H](Cc2c[nH]c3ccccc23)NC(=O)[C@@H]2Cc3ccccc3CN2)cc1`, the Potency is 6.31 µM (active).
`O=C(Nc1nnc(SCc2ccc(F)cc2)s1)c1ccccn1`: the Potency was 2.82 µM (active).
The same measure, in the same setting: the figure for `CCCCN1/C(=C/c2cccc[n+]2C)Sc2cc(NC(C)=O)ccc21` is 1.58 µM (active).
As to `COCCn1c(SCc2csc(-c3ccccc3)n2)nc2ccccc21`, the Potency was 12.6 µM (active).
On the same count and under the same terms, under `Cc1cccc(OCC(=O)NNc2c3ccccc3nc3ccccc23)c1` stands 4.47 µM (active); under `O=c1c(Cl)c(Cl)cnn1Cc1nnc(-c2ccc(Cl)cc2)o1`, 12.6 µM (active).
Turning to `COc1cc2c(cc1OC)CN(Cc1cc(=O)oc3c(C)c(C)ccc13)CC2`, the Potency was 15.8 µM (active).
With `O=C(CC1Sc2ccccc2NC1=O)OCc1cc(=O)oc2cc(O)ccc12` (configuration not stated), the Potency was 7.08 µM (active).
As for `CC(=O)/C(C#N)=C1\NC(=O)C(Cc2ccc(C)c(C)c2)S1` (configuration not stated), the Potency is 11.2 µM (active).

For the origin of these results see PubChem BioAssay AID504848 (National Center for Advancing Translational Sciences (NCATS), 2011).
